Where “and” joins values, the source holds several entries; their conditions need not be identical. Equal entries are not always repeated. Records with an inconclusive call do not appear. Calls of active or inactive are those of the source.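 The calls were made as follows, unless noted: active = compounds whose dose series gives a full or clear partial fitted curve of increased nuclear translocation; inconclusive = weak partial curve or effect only at the top dose; inactive = no dose-dependent translocation response.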
Key:
[1] = target: Glucocorticoid receptor (Homo sapiens) (UniProt P04150); test: GR-GFP Redistribution (AID 450); details: U2OS GR-GFP nuclear translocation, laser cytometry, 2 h; also: potency is read from the fitted curve at half-maximal effect
[2] = target: Glucocorticoid receptor (Homo sapiens) (UniProt P04150); test: GR-EFC Redistribution (AID 451; calls by dose curve; also: potency is read from the fitted curve at half-maximal effect); details: CHO-K1 GR-EFC translocation, beta-gal luminescence, 2 h
Summary of the method: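 Translocation of GR-ED fusion to nuclear EA restores b-gal, read by luminescence after 1 h room-temperature detection. Engineered CHO-K1 biosensor cells, 1,000/well, exposed 2 h at 37 C to titrations up to 46 uM final.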

[3] = target: Mitogen-activated protein kinase 10 (Mus musculus) (UniProt Q61831); test: JNK3 AlphaScreen Assay (AID 530; active = well fitted curve in either direction with a large enough effect, not every such curve was filed as active;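 also: kinase came from lysate of stimulated human HepG2 cells; signal reports phosphorylation of biotinylated GST-cJun 1-79 at Ser73 with 10 µM ATP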); details: JNK3 lysate, c-Jun phosphorylation; series mostly up to 57.1 µM
Summary of the method: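 Room-temperature AlphaScreen kinase assay; pre-activated HepG2 lysate as JNK3 source, biotin-GST-cJun(1-79) substrate, 10 uM ATP, compound 15 min preincubation.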

[4] = target: 3',5'-cyclic-AMP phosphodiesterase 4B (Homo sapiens) (UniProt Q07343); test: qHTS Assay for Inhibitors of PDE-IV (AID 607; active = well fitted activation curve with a large enough effect in the main read-out, with a control signal flat, not every such curve was filed as active); details: HEK293 ACTOne CNG channel cells, membrane potential fluorescence; series mostly up to 22.9 µM
Summary of the method: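 ACTOne HEK293 cells carry a modified cAMP-gated CNG channel and express endogenous PDE4; plated 1000 cells/well, compounds up to 22.9 uM final. Membrane-potential dye fluorescence (ex 535/em 590) was read; parental cells received 10 uM forskolin + 100 uM RO 20-1724.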

Measured: Potency

Chain of Glucocorticoid receptor (Homo sapiens) (P04150 whole entry, looked up, the tested form may be a part): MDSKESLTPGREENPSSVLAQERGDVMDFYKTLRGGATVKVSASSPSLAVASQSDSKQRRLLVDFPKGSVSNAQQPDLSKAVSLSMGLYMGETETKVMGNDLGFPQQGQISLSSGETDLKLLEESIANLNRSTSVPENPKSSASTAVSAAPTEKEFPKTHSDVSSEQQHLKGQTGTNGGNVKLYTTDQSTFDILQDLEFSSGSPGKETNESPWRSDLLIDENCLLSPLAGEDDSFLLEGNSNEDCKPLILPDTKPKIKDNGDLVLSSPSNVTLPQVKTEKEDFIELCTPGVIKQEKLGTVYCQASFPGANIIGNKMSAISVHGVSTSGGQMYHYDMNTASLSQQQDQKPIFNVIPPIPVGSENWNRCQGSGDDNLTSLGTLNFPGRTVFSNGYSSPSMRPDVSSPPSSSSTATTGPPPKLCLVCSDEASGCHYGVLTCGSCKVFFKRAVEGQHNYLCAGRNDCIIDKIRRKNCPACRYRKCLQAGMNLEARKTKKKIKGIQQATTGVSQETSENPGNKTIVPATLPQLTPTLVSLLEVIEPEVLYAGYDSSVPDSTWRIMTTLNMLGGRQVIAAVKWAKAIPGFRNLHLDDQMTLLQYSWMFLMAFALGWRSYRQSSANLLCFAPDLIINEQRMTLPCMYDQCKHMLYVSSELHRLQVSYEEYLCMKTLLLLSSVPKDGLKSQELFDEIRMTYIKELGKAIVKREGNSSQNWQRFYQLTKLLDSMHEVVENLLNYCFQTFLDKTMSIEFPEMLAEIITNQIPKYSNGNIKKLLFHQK
Chain of 3',5'-cyclic-AMP phosphodiesterase 4B (Homo sapiens) (Q07343 whole entry, looked up): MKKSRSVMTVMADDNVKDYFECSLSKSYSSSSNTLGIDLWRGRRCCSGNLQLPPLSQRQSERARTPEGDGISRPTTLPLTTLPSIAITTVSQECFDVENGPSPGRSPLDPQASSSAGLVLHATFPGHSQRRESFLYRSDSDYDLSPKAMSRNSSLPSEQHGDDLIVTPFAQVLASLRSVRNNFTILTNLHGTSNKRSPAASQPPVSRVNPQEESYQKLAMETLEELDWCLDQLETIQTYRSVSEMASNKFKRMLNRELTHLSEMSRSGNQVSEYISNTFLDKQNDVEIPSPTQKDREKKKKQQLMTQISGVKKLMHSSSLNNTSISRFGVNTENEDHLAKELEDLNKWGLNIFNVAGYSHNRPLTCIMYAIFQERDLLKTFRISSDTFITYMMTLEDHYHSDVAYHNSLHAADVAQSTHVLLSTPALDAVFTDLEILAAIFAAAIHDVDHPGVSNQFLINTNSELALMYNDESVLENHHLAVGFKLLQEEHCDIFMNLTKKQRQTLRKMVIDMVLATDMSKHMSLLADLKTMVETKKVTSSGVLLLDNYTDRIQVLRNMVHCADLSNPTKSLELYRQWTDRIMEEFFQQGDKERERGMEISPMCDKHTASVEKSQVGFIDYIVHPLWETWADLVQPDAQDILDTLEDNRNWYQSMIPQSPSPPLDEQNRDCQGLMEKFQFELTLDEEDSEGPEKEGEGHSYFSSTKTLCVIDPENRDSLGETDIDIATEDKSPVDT

Clc1cccc(N2CCNCC2)c1
inactive: [1] > 46 µM | [2] > 46 µM | [3] | [4]

C=C1CC[C@@]2(O)[C@H]3Cc4ccc(O)c5c4[C@@]2(CCN3CC2CC2)[C@H]1O5
inactive: [1] > 20.6 µM

CN(C)CCN(C)CCc1ccc(Cl)c(Cl)c1
inactive: [1] > 46 µM | [2] > 46 µM | [3]

CC(CCc1ccccc1)NC(C)C(O)c1ccc(O)cc1 (stereo not given)
inactive: [1] > 20.6 µM

Fc1ccc(C(OCCN2CCN(CCCc3ccccc3)CC2)c2ccc(F)cc2)cc1
inactive: [1] > 46 µM and > 20.6 µM | [2] > 46 µM and > 20.6 µM | [3] | [4]

Cc1ccc(S(=O)(=O)N[C@@H](CCCCN)C(=O)CCl)cc1
inactive: [1] > 46 µM | [2] > 46 µM | [3] | [4]

c1ccc(C2CC2)c(OCC2=NCCN2)c1
inactive: [1] > 46 µM | [2] > 46 µM | [3] | [4]

C#CCN(C)[C@H](C)Cc1ccccc1
inactive: [1] > 46 µM | [2] > 46 µM | [3] | [4]

NP(N)(=O)NC(=O)c1ccc(F)cc1
inactive: [1] > 46 µM | [2] > 46 µM | [3] | [4]

CCN(CC)C(=O)N[C@@H]1C=C2c3cccc4[nH]cc(c34)C[C@@H]2N(C)C1
inactive: [1] > 46 µM | [2] > 46 µM | [3] | [4]

CN(C)[C@@H]1C(=O)C(C(N)=O)=C(O)[C@@]2(O)C(=O)C3=C(O)c4c(O)cccc4[C@@](C)(O)[C@H]3C[C@@H]12
inactive: [1] > 20.6 µM

O=P1(NCCCl)OCCCN1CCCl (stereo not given)
inactive: [1] > 20.6 µM | [2] > 20.6 µM | [3] | [4]

Cc1ncc(CNC(=O)N(CCCl)N=O)c(N)n1
inactive: [1] > 46 µM | [2] > 46 µM | [3] | [4]

O=c1[nH]c2ccccc2n1C1CCN(CCCC(c2ccc(F)cc2)c2ccc(F)cc2)CC1
inactive: [1] > 46 µM and > 20.6 µM | [2] > 46 µM and > 20.6 µM | [3] | [4]

NCC(CC(=O)O)c1ccc(Cl)cc1 (stereo not given)
inactive: [1] > 20.6 µM

c1ccc2c(c1)OCC(C1=NCCN1)O2 (stereo not given)
inactive: [1] > 20.6 µM

CC[N+]1(C)CCCC(OC(=O)C(O)(c2ccccc2)c2ccccc2)C1 (stereo not given)
inactive: [1] > 20.6 µM

CCCN1CCC[C@@H]2Cc3[nH]ncc3C[C@H]21
inactive: [1] > 46 µM and > 20.6 µM | [2] > 46 µM and > 20.6 µM | [3] | [4]

COC1(CS(=O)c2ccccc2)CCN(CCc2c[nH]c3ccc(F)cc23)CC1 (stereo not given)
inactive: [1] > 46 µM | [2] > 46 µM | [3] | [4]

NCC1(CC(=O)O)CCCCC1
inactive: [1] > 46 µM and > 20.6 µM | [2] > 46 µM and > 20.6 µM | [3] | [4]

O=[N+]([O-])c1cc([As](=O)(O)O)ccc1O
inactive: [1] > 20.6 µM | [2] > 20.6 µM | [3] | [4]
